Active and inactive are the calls of the source.
How the values were obtained:
[1] = optical density shifts of acrAB sulA E. coli – strain DRC41, OD650, 48 h, E. coli filamentation inducer project, primary screen (AID 1152); details: higher = more signal, called active from +8 up or from −8 down;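 also: E. coli MC1000 strain DRC41 lacking acrAB efflux pump and sulA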
[2] = probe aLefty1 binding on compound microarray – biochemical, small-molecule microarray, 635/667 nm fluorescence, primary screen (AID 1153); details: higher = more signal;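 also: score merges spot fluorescence with signal-to-noise ratio from the scanned slide images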
[3] = plasmodial surface anion channel blockers, osmotic lysis – cell-based, P. falciparum Indochina, OD700, 1 h, primary screen (AID 1154); details: P. falciparum Indochina infected RBC osmotic lysis, higher = more signal, called active from +8 up or from −8 down
[4] = plasmodial surface anion channel blockers, osmotic lysis – cell-based, P. falciparum Indochina, OD700, 2 h, primary screen (AID 1155);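 also: lysis reports solute entry through the parasite surface anion channel PSAC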; details: P. falciparum Indochina infected erythrocytes, higher = more signal, called active from +8 up or from −8 down
[5] = changes in parasitized red cell lysis, either direction – P. falciparum Indochina, OD700, 3 h, PSAC antagonist project, primary screen (AID 1156); details: P. falciparum-infected erythrocytes, osmotic lysis, higher = more signal, called active from +8 up or from −8 down
[6] = plasmodial surface anion channel blockers, osmotic lysis – cell-based, P. falciparum Indochina, OD700, 18 h, primary screen (AID 1157); details: P. falciparum Indochina infected erythrocytes, osmotic lysis OD700, 18 h; higher = more signal, called active from +8 up or from −8 down
[7] = S6 kinase pathway phospho-S6 level changes – cell-based, A549, cytoblot, luminescence, serum-stimulated, primary screen (AID 1158); details: 5 h, higher = more signal;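 also: serum-stimulated A549 lung adenocarcinoma cells; signal is phosphorylated S6 detected by cytoblot immunostaining with HRP secondary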
[8] = biological target: NADPH oxidase 2 (Homo sapiens) (UniProt P04839); assay: compounds shifting NOX2 Amplex Red fluorescence – cell-based, HEK293-NOX2, PMA-stimulated, NOX inhibitor project, primary screen (AID 1159); details: 45 min, higher = more signal, called active from +8 up or from −8 down; also: test concentration not given here
[9] = biological target: NADPH oxidase 4 (Homo sapiens) (UniProt Q9NPH5); assay: compounds shifting NOX4 Amplex Red fluorescence – cell-based, HEK293-NOX4, tetracycline-induced, NOX inhibitor project, primary screen (AID 1160); details: HEK293-NOX4, Amplex Red H2O2 fluorescence, 45 min; higher = more signal, called active from +8 up or from −8 down
[10] = biological target: NADPH oxidase 5 (Homo sapiens) (UniProt Q96PH1); assay: compounds shifting NOX5 Amplex Red fluorescence – cell-based, HEK293-NOX5, NOX inhibitor project, primary screen (AID 1161); details: HEK293-NOX5, ionomycin, 45 min, higher = more signal
[11] = compound effects on lung adenocarcinoma cell viability – A549, calcein-AM fluorescence, 48 h, basal, profiling panel (AID 1162); details: higher = more signal; also: test concentration not given here
[12] = compound effects on differentiated 3T3-L1 adipocyte viability – cell-based, 3T3-L1 adipocytes, calcein-AM fluorescence, 48 h, basal, profiling panel (AID 1163); details: 3T3-L1 adipocytes viability, higher = more signal; also: test concentration not given here
[13] = compound effects on hepatocellular carcinoma cell viability – HepG2, calcein-AM fluorescence, 48 h, basal, profiling panel (AID 1164); details: higher = more signal; also: test concentration not given here
[14] = compound effects on multiple myeloma cell viability – MM1S, calcein-AM fluorescence, 48 h, basal, profiling panel (AID 1165); details: higher = more signal;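 also: viability of MM1S multiple myeloma cells under basal unstimulated conditions; test concentration not given here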
[15] = calcein-AM signal in unstimulated myeloma cells – cell-based, calcein-AM fluorescence, 48 h, PK04 Diversity Set, profiling panel (AID 1166); details: RPMI8226 myeloma viability, higher = more signal;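 also: cells grown under basal conditions without added stimulus; test concentration not given here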
[16] = JC-1 mitochondrial signal, unstimulated HepG2 cells – cell-based, JC-1 fluorescence, 24 h, 100 nL compound, profiling panel (AID 1167); details: HepG2 mitochondrial potential, higher = more signal; also: test concentration not given here
[17] = JC-1 mitochondrial signal, unstimulated adipocytes – cell-based, JC-1 fluorescence, 3T3-L1 adipocytes, 24 h, 100 nL compound, profiling panel (AID 1168); details: JC-1 mitochondrial fluorescence, higher = more signal, called active from +8 up or from −8 down; also: test concentration not given here
[18] = JC-1 mitochondrial signal, unstimulated myeloma cells – cell-based, JC-1 fluorescence, RPMI8226, 24 h, 100 nL compound, profiling panel (AID 1169); details: JC-1 mitochondrial potential fluorescence, higher = more signal; also: test concentration not given here
[19] = JC-1 mitochondrial signal, unstimulated MM1S myeloma – cell-based, JC-1 fluorescence, 24 h, 100 nL compound, profiling panel (AID 1170); details: MM1S mitochondrial potential, higher = more signal; also: test concentration not given here
[20] = resazurin metabolic signal in A549 cells – cell-based, resazurin fluorescence, 24 h, PK04 Diversity Set, profiling panel (AID 1171); details: A549 viability, higher = more signal, called active from +8 up or from −8 down; also: test concentration not given here

Sequence of NADPH oxidase 2 (Homo sapiens) (P04839 whole entry, looked up): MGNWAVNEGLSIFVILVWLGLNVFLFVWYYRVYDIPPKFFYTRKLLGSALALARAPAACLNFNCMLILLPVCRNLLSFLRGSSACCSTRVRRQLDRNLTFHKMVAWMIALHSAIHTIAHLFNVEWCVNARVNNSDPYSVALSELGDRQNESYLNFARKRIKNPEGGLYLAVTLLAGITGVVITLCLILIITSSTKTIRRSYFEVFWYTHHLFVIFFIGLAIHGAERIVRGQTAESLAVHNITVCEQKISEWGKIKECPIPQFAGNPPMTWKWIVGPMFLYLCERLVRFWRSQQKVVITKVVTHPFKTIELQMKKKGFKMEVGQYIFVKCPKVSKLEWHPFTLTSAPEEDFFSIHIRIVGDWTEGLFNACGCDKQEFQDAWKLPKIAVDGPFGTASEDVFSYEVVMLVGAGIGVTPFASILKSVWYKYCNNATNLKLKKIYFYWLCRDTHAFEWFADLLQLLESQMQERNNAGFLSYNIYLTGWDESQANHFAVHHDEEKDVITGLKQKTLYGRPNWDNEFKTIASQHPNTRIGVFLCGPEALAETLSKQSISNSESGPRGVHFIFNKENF
Sequence of NADPH oxidase 5 (Homo sapiens) (Q96PH1 whole entry, looked up): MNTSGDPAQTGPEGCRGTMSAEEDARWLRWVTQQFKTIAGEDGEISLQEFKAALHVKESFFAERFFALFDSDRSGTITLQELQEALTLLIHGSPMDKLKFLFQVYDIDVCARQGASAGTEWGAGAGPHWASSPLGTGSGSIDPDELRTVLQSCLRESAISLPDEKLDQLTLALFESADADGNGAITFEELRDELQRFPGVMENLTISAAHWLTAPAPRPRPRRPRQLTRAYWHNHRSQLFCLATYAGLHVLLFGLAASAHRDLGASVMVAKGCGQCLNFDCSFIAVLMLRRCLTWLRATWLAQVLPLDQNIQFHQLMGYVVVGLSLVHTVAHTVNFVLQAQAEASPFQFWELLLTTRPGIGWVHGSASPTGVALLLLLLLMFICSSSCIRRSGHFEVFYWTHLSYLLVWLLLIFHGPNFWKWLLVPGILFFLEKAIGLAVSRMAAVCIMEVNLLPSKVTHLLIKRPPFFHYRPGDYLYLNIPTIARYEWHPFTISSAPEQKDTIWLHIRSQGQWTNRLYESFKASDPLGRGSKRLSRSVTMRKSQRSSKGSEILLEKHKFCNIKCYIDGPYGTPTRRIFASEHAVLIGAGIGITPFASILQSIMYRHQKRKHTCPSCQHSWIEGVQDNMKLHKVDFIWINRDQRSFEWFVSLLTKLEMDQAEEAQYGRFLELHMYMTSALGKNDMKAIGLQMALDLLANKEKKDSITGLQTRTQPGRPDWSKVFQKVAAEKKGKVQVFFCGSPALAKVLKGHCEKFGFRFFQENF
Sequence of NADPH oxidase 4 (Homo sapiens) (Q9NPH5 whole entry, looked up): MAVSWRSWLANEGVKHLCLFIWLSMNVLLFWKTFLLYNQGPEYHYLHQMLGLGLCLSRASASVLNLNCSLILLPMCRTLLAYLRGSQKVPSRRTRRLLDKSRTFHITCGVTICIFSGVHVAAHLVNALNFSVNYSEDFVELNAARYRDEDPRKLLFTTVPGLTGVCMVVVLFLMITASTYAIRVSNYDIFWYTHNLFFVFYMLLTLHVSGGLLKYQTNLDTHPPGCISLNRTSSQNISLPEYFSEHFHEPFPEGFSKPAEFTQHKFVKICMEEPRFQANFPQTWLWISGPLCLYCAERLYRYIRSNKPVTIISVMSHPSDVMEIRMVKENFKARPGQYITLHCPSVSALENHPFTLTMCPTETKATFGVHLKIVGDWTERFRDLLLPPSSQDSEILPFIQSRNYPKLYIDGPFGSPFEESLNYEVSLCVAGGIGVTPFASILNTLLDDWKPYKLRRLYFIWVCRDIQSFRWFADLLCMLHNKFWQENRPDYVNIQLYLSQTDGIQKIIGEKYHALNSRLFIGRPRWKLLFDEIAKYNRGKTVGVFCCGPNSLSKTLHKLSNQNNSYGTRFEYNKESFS

SMILES	z-score [1]	composite z-score [2]	z-score [3]	z-score [4]	z-score [5]	z-score [6]	z-score [7]	z-score [8]	z-score [9]	z-score [10]	z-score [11]	z-score [12]	z-score [13]	z-score [14]	z-score [15]	z-score [16]	z-score [17]	z-score [18]	z-score [19]	z-score [20]
CN(C)CCCN1C(=O)[C@@]2(c3ccc([N+](=O)[O-])cc3)CC(=O)N(C3CCCCC3)[C@@H]2c2ccc(CO)cc21	0.493 (inactive)	0.412	-0.275 (inactive)	-0.249 (inactive)	-1.12 (inactive)	-1.73 (inactive)	0.759	-0.209 (inactive)	0.632 (inactive)	0.56	-0.397	0.962	-0.816	-0.0337	0.505	0.446	-0.274 (inactive)	0.764	-0.725	0.572 (inactive)
CCN(CC)c1ccc(N2CC=CC34O[C@@H]5C=CCCOC(=O)C5[C@H]3C(=O)N(CCCO)[C@@H]4C2=O)cc1 (stereo not given in full)	1.44 (inactive)	-0.28	0.555 (inactive)	-0.829 (inactive)	-0.305 (inactive)	-1.15 (inactive)	1.09	-0.0899 (inactive)	-1.23 (inactive)	0.374	-0.0905	0.848	0.0124	-0.0503	-0.402	0.723	0.673 (inactive)	0.0131	0.744	-0.209 (inactive)
O=P(NCC1(CC2(c3ccccc3)CO2)CC1)(c1ccccc1)c1ccccc1 (stereo not given)	-0.569 (inactive)	0.315	0.0174 (inactive)	-0.505 (inactive)	0.424 (inactive)	0.297 (inactive)	-0.242	-0.024 (inactive)	0.266 (inactive)	-2.9	-1.08	-0.933	0.676	0.116	0.0906	-0.187	0.48 (inactive)	0.125	-0.792	0.316 (inactive)
CC(C)(C)OC(=O)CC[C@@]1(C(=O)NCC(O)CO)N=C(c2ccc(OCCCO)cc2)O[C@@H]1c1ccccc1 (stereo not given in full)	-0.0744 (inactive)	0.0004	20.4 (active)	2.42 (inactive)	0.384 (inactive)	0.519 (inactive)	0.0391	0.0533 (inactive)	0.626 (inactive)	1.45	-0.0139	-1.09	1.92	-0.607	-0.0321	1.93	-0.144 (inactive)	-0.0607	-0.844	-0.387 (inactive)
NC(=O)[C@]1(Cc2ccccc2)N=C(c2ccc(OCCCO)cc2)O[C@@H]1c1ccccc1	-0.465 (inactive)	0.351	26.5 (active)	15.6 (active)	0.531 (inactive)	2.19 (inactive)	-0.0349	-0.273 (inactive)	-0.228 (inactive)	0.575	-0.399	0.879	-0.603	-0.598	-1.94	-1.43	-0.517 (inactive)	-0.775	1.18	-0.784 (inactive)
CCCNC(=O)[C@@]1(C)c2ccccc2C(=O)N(Cc2cc(C(F)(F)F)cc(C(F)(F)F)c2)[C@H]1c1ccc(CO)cc1	-0.253 (inactive)	-0.0711	4.6 (inactive)	-0.305 (inactive)	1.97 (inactive)	-0.754 (inactive)	1.49	-1.98 (inactive)	-3.17 (inactive)	-3.73	-0.283	0.531	0.0751	0.341	-1.23	1.22	-0.161 (inactive)	-0.0935	-0.643	1.27 (inactive)
C=CC[C@]1(C(=O)O)N=C(c2ccc(OCCCO)cc2)O[C@H]1c1ccccc1CN=[N+]=[N-]	0.0533 (inactive)	0.0425	13.7 (active)	1.93 (inactive)	-0.055 (inactive)	0.665 (inactive)	-0.0651	0.324 (inactive)	1.03 (inactive)	1.58	1.32	-1.06	0.243	0.869	0.293	-0.131	0.0284 (inactive)	-0.57	-0.587	-0.506 (inactive)
O=C1OCCC/C=C\[C@H]2OC34C=CCN(Cn5nnc6ccccc65)C(=O)[C@H]3N(CCCO)C(=O)[C@@H]4C12 (stereo not given in full)	0.0048 (inactive)	0.123	1.16 (inactive)	0.614 (inactive)	-0.443 (inactive)	0.261 (inactive)	1.16	0.821 (inactive)	0.689 (inactive)	2.02	-0.745	0.737	-0.395	1.25	-0.284	-0.313	1.16 (inactive)	-0.0773	-0.73	0.651 (inactive)
O=C(N1CCCCC1)[C@]1(CCS(=O)(=O)c2ccccc2)N=C(c2ccc(OCCCO)cc2)O[C@@H]1c1ccccc1	-0.725 (inactive)	1.17	27.2 (active)	19.5 (active)	2.02 (inactive)	-0.192 (inactive)	1.54	-2.96 (inactive)	-1.7 (inactive)	-1.94	-1.64	1.68	-0.663	-1.5	-3.65	-0.0371	-0.136 (inactive)	-1.1	-0.751	-1.32 (inactive)

Reference: PubChem BioAssay
